Inconclusive results are not listed. Unmarked numbers belong to inactive results. Active and inactive are the calls of the source. Unless noted, calls follow the shape of the full dose curve.

We go through 30 molecules from PubChem BioAssay (NCATS).

The target of experiment [1] is Protein phosphatase 1D (Homo sapiens) (UniProt O15297). The experiment in a line: RapidFire Mass Spectrometry qHTS Assay for Modulators of WT P53-Induced Phosphatase 1 (WIP1) (AID 1347424; active = well fitted curve in the direction sought with a large enough effect; an effect the other way counts as inactive or inconclusive;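 also: amount of dephosphorylated VEPPL-S-QETFS peptide product formed by WIP1; series mostly up to about 63 µM; plate controls were DMSO wells for no effect and GSK830371 inhibitor control at 10 µM for full effect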). The method, boiled down:
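10 nM WIP1 + cpd, 1 h RT; + 2 uM VEPPL-pS-QETFS, 5 min RT; stop 0.5% formic acid; labelled product standard 1 uM; RapidFire MS. Buffer 50 mM Tris pH 7.5, 30 mM MgCl2, 1 mM TCEP.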
(Quantitative high-throughput screening tests each substance at several concentrations.)

The target is the same in experiment [2]. In words: Rhodamine-PBP qHTS Assay for Modulators of WT P53-Induced Phosphatase 1 (WIP1) (AID 1347425; active = well fitted curve in the direction sought with a large enough effect; an effect the other way counts as inactive or inconclusive; also: % of control where 0% means no effect). The method, boiled down: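 WIP1 (5 nM final) was preincubated with compound for 1 hour at room temperature. It then dephosphorylated 10 uM VEPPL-pS-QETFS peptide in Tris-HCl pH 7.5 with 30 mM MgCl2. Released Pi was detected by 10 uM Rh-PBP fluorescence (ex 525/em 598 nm) read at 1-min intervals for 11 min, as delta f1 - f0.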

A short description of experiment [3]: Primary qHTS for inhibitors of SARS-S pseudo-typed particle cell entry (AID 1479145). Also: nearly all actives have a fitted effect of over 45% in size. Also: potency is read from the fitted curve at half-maximal effect. As to activity change, negative = inhibition: series mostly up to about 57 µM; % is scaled to controls: 0 for no effect and ±100 for the full control effect.
A short description of experiment [4]: Primary qHTS for Huh7 cytotoxicity: counterscreen for inhibitors of MERS-S pseudotyped particle cell entry (AID 1479147). Also: potency is read from the fitted curve at half-maximal effect. As to activity change, negative = cytotoxicity: % is scaled to controls: 0 for no effect and ±100 for the full control effect.
Experiment [5] can be described thus: Primary qHTS for inhibitors of MERS-S pseudo-typed particle cell entry (AID 1479149). Also: nearly all actives have a fitted effect of over 60% in size. Also: potency is read from the fitted curve at half-maximal effect. As to activity change, negative = inhibition: series mostly up to about 57 µM; % is scaled to controls: 0 for no effect and ±100 for the full control effect.
Experiment [6] is described as follows: Primary qHTS for Vero E6 cytotoxicity: counterscreen for inhibitors of SARS-S pseudo-typed particle cell entry (AID 1479150). Also: potency is read from the fitted curve at half-maximal effect.
A short description of experiment [7]: Primary qHTS for inhibitors of La Crosse Virus (LACV) - induced cell death in SH-SY5Y cells (AID 1508616; active = well fitted curve in the direction sought with a large enough effect; an effect the other way counts as inactive or inconclusive;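 also: top concentration of the series differs between compounds; 0% = infected DMSO wells and 100% = uninfected DMSO wells; higher means more rescue of cells from virus-induced death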). A digest of the protocol:
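Luminescent ATP readout (ATPLite 1step, 5 min room temperature) measured rescue from LACV-induced death after 6 days of infection at 0.01 MOI; normalized to infected DMSO wells and uninfected DMSO wells.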

Experiment [8] addresses Calcium and integrin-binding protein 1 (Homo sapiens) (UniProt Q99828). The experiment in a line: Primary qHTS for Identification of Calcium Integrin Binding Protein 1 (CIB1) Competitor (AID 1508620; active = well fitted curve in the direction sought with a large enough effect; an effect the other way counts as inactive or inconclusive;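 also: GST tagged CIB1 binding a fluorescein labelled alphaIIb integrin peptide tracer; top concentration of the series differs between compounds; % is scaled to controls: 0 for no effect and ±100 for the full control effect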). The method, boiled down: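 CIB1-GST (1 uM final) and compound incubated 15 min at room temperature before adding FITC-alphaIIb peptide tracer (100 nM final). Competition for binding read by fluorescence polarization (ex 480, em 540) after another 15 min at room temperature.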

A short description of experiment [9]: Counterscreen qHTS for small molecule stabilizers of the endoplasmic reticulum resident proteome: GLuc-NoTag assay (AID 1508627; active = well fitted curve in the direction sought with a large enough effect; an effect the other way counts as inactive or inconclusive;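 also: SH-SY5Y cells given compound then 100 nM thapsigargin to empty ER calcium; series mostly up to about 76 µM; 0% = thapsigargin alone and -100% = DMSO vehicle control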). A digest of the protocol: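 Luminescence of Gaussia luciferase secreted into the medium (coelenterazine, 0.07x final, unlysed cells) was the read-out. Human SH-SY5Y neuroblastoma cells constitutively secreting untagged GLuc received compound for 19 h, then 100 nM thapsigargin for 4 h.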
Background: The purpose of a counterscreen is to sort out artefacts and off-target activity.

Experiment [10] can be described thus: Confirmatory qHTS for small molecule stabilizers of the endoplasmic reticulum resident proteome: Secreted ER Calcium Modulated Protein (SERCaMP) assay (AID 1508628; active = well fitted curve in the direction sought with a large enough effect; an effect the other way counts as inactive or inconclusive; also: potency is read from the fitted curve at half-maximal effect; nearly all actives have a fitted effect of over 40% in size). The method, boiled down: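 We seeded SH-SY5Y-GLuc-SERCaMP cells, added compounds (three concentrations in the primary run, eleven up to 76.6 uM in confirmation), incubated 16 h, depleted ER calcium with thapsigargin, and read luciferase 4 h later.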

Sequence of Protein phosphatase 1D (Homo sapiens) (O15297 whole entry, looked up): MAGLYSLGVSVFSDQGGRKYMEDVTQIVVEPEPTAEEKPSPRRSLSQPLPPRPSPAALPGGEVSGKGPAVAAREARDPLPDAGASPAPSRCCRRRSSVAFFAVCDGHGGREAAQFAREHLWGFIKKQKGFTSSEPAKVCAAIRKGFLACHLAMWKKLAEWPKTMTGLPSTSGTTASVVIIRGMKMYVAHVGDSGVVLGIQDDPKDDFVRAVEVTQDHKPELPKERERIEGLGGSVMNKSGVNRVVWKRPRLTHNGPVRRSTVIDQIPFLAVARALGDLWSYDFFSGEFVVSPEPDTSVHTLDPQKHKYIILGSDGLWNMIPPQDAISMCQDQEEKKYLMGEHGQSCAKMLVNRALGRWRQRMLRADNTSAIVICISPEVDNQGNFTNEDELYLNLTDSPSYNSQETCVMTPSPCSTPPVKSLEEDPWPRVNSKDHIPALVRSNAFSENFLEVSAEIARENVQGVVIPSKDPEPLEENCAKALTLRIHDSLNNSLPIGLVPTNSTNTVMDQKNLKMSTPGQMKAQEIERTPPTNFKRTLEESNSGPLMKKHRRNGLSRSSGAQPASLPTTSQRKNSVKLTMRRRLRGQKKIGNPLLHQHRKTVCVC
Sequence of Calcium and integrin-binding protein 1 (Homo sapiens) (Q99828 whole entry, looked up): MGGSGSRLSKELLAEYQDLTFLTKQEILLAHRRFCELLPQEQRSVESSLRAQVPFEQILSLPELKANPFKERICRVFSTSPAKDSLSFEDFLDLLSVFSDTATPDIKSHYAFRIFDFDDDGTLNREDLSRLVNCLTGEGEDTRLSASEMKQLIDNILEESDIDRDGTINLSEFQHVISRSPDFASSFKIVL

For the molecule `CCC(=O)O[C@H]1CC[C@H]2[C@@H]3CCC4=CC(=O)CC[C@]4(C)[C@H]3CC[C@]12C`, the Potency entry in [1], in [3], in experiment [4], in experiment [5], in experiment [6] and in experiment [8] was “inactive” throughout. The molecule was called inactive in [2] and in [7].

`c1ccc2c(c1)Sc1ccccc1N2CC1CN2CCC1CC2` (configuration not stated): the Potency result in experiment [1], in experiment [6] and in experiment [8] was “inactive” in each case. Also, the outcome in [2] was inactive.

As to `NC(N)=NCCC[C@H](N)C(=O)O`, the activity change, negative = inhibition in experiment [3] was -24.6% [at 5.34 µM]. The outcome in [4] and in experiment [5] was “inactive [at 5.34 µM]” each time. Besides, in experiment [6], the activity change, negative = cytotoxicity was 0.575% [at 5.34 µM].

As for `Oc1ccc2[nH]cc(CCCCN3CC=C(c4ccccc4)CC3)c2c1`, the Potency entry in experiment [1], in [8] and in experiment [9] was “inactive” throughout. Besides, the molecule was classed as inactive in experiment [2] and in experiment [7]. Moreover, the Potency in [10] was 12.6 µM (active).

As for `CC(C)NCCCC1(C(N)=O)c2ccccc2-c2ccccc21`, the Potency entry in experiment [3], in experiment [4], in [5] and in experiment [6] was “inactive” in each case.

For `CCCCCCCCCCCCCCCCCCNC(=O)OC1CCN(C(=O)OC[C@H](COC(=O)N(Cc2cccc[n+]2CC)C(=O)c2ccccc2OC)OC)CC1`, the Potency in [3] was 25.1 µM (active). Further, in experiment [4], the Potency entry was “inactive”.

For `CC1N=C(N)OC1c1ccccc1` (configuration not stated), the Potency entry in [1] and in experiment [8] was “inactive” throughout. Besides, the call in experiment [2] and in experiment [7] was inactive.

As for `C[C@]12CC[C@@H]3c4ccc(O)cc4CC[C@H]3[C@@H]1CC[C@@H]2OC(=O)CCC1CCCC1`, the Potency result in experiment [3], in [4], in experiment [5] and in [6] was “inactive” in each case.

With `C[C@@]12C(=O)OC(=O)[C@]1(C)C1CCC2O1`, the results for the Potency in experiment [3] and in experiment [4] were 14.1 µM (active) and 22.4 µM (active), respectively.

Take `CC(=O)/C=C/C=C1/C2CCC(C2)C1(C)C` (configuration not stated): the Potency result in experiment [3], in experiment [4], in experiment [5] and in experiment [6] was “inactive” in each case.

Consider `CCCN(CCC)C(=O)C(CCC(=O)O)NC(=O)c1ccccc1` (configuration not stated), for which the Potency result in [3], in experiment [4], in experiment [5] and in experiment [6] was “inactive” each time.

Take `COC(=O)Nc1nc2ccc(S(=O)c3ccccc3)cc2[nH]1` (configuration not stated): the Potency result in experiment [3], in experiment [4] and in [5] was “inactive” throughout.

Consider `Cc1ccc(Nc2c(F)cccc2Cl)c(CC(=O)O)c1`, for which the Potency entry in experiment [3], in experiment [4], in [5] and in experiment [6] was “inactive” in each case.

For `COCc1c(C(C)C)nc(C(C)C)c(/C=C/[C@@H](O)C[C@@H](O)CC(=O)O)c1-c1ccc(F)cc1`, the Potency result in experiment [3], in experiment [4] and in experiment [5] was “inactive” throughout. For the same molecule, the Potency in [6] is 0.708 µM (active).

Consider `Oc1c(Cl)cc(Cl)c2cccnc12`, for which the Potency result in experiment [3] was “inactive”.

With `O=c1[nH]cnc2c1ncn2[C@@H]1O[C@H](CO)[C@@H](O)[C@H]1O`, the Potency result in [3], in experiment [4], in experiment [5] and in experiment [6] was “inactive” in each case.

As to `CN(C)CCn1nnnc1SCC1=C(C(=O)O)N2C(=O)[C@@H](NC(=O)Cc3csc(N)n3)[C@H]2SC1`, the Potency entry in experiment [3], in [4], in experiment [5] and in experiment [6] was “inactive” each time.

Take `Nc1ccc(S(=O)(=O)Nc2cnc3ccccc3n2)cc1`: the Potency result in experiment [3], in experiment [4], in [5] and in [6] was “inactive” throughout.

As for `CCOP(=S)(OCC)O/N=C(\C#N)c1ccccc1`, the Potency result in experiment [1] and in [8] was “inactive” each time. Also, the call in experiment [2] was inactive.

For `NC(N)=NC(=O)c1nc(Cl)c(N)nc1N`, the Potency result in experiment [3], in experiment [4], in [5] and in [6] was “inactive” in each case.

For the molecule `CC(=O)Oc1ccc(C(c2ccc(OC(C)=O)cc2)c2ccccn2)cc1`, the Potency in experiment [3] was 1.41 µM (active). Also, the Potency entry in [4] and in experiment [5] was “inactive” throughout.

Consider `[O-][n+]1ccccc1SSc1cccc[n+]1[O-]`, for which, in [3], the Potency result is “inactive”.

Take `CCCCC/C=C\C/C=C\CCCCCCCC(=O)NC(C)c1ccccc1` (configuration not stated): the Potency result in [3], in experiment [4], in [5] and in experiment [6] was “inactive” each time.

As to `CCCCCCCCCCCCCCCC[n+]1ccccc1`, the results for the Potency in [3], in experiment [4] and in experiment [5] were 3.16 µM (active), 11.2 µM (active) and 7.08 µM (active), respectively.

On to `C[C@H]1O[C@@H](O[C@H]2CC[C@@]3(C)[C@H](CC[C@@H]4[C@@H]3C[C@@H](O)[C@]3(C)[C@@H](C5=CC(=O)OC5)CC[C@]43O)C2)C[C@H](O)[C@@H]1O[C@H]1C[C@H](O)[C@H](O[C@H]2C[C@H](O)[C@H](O[C@@H]3O[C@H](CO)[C@@H](O)[C@H](O)[C@H]3O)[C@@H](C)O2)[C@@H](C)O1`, for which the Potency in experiment [3] is 0.891 µM (active); in [4] it was 1 µM (active). Further, the Potency entry in experiment [5] is “inactive”.

As for `O=C1c2cccc(O)c2C(=O)c2c(O)cccc21`, the Potency result in [3], in experiment [4], in [5] and in [6] was “inactive” in each case.

`CC(C)C[C@@H](N)C(=O)O`: the Potency result in experiment [3], in experiment [4], in [5] and in experiment [6] was “inactive” throughout.

Turning to `C[C@@H]1C[C@H]2[C@@H]3CCC4=CC(=O)C=C[C@]4(C)[C@@]3(F)[C@@H](O)C[C@]2(C)[C@@]1(O)C(=O)COC(=O)c1ccncc1`, the Potency entry in [3], in experiment [4], in [5] and in [6] was “inactive” each time.

Regarding `Clc1ccc(CSC(Cn2ccnc2)c2ccc(Cl)cc2Cl)cc1` (configuration not stated), the Potency result in [1], in [4] and in experiment [8] was “inactive” throughout. The molecule was classed as inactive in [2] and in experiment [7].

For `NCC1CCC(C(=O)Oc2ccc(CCC(=O)O)cc2)CC1` (configuration not stated), the Potency result in experiment [3], in experiment [4], in [5] and in experiment [6] was “inactive” each time.
